Laboratory results published in PubChem BioAssay.
The source made the active and inactive calls.

test: E. coli DRC41 culture turbidity changes, primary screen, E. coli filamentation inducer project, strain DRC41, OD650, 48 h (AID 1152);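 note: E. coli MC1000 strain DRC41 lacking acrAB efflux pump and sulA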; conditions: E. coli DRC41 (acrAB sulA), higher = more signal, called active from +8 up or from −8 down

z-score, inactive:
CN1C(=O)[C@]2(CCC(=O)OC(C)(C)C)N=C(c3ccc(OCCCO)cc3)O[C@@H]2c2ccccc21 0.504
CC(c1ccccc1)C(O)C1C=CC2C(=O)N(c3ccccc3)C(=O)C2N1Nc1ccc(C#N)cc1 (stereo unspecified) 1.16
COCCOC(=O)N1C(=O)[C@@]2(c3cc(C#CCCO)ccc31)[C@H](C(=O)N1CCN(c3ncccn3)CC1)[C@H]1C(=O)O[C@H](c3ccccc3)[C@H](c3ccccc3)N1[C@@H]2c1ccc(O)cc1 1.35
C#CCN(C/C=C/c1ccccc1)[C@H](CO[Si](C)(C)C(C)(C)C)c1ccccc1 -0.78
NCCCC[C@@H]1NC(=O)[C@H]2C[C@@H](C(=O)O)[C@@H](c3cccc(OCCO)c3)N2C1=O -1.23
[N-]=[N+]=NCc1ccccc1C[C@]1(C(=O)N2CCCCC2)N=C(c2ccc(OCCCO)cc2)O[C@H]1c1ccccc1 0.74
CCCCC(=C=CC[C@H](O)c1ccc(OCCO)cc1)C[C@H](O)c1ccccn1 0.558
CN(C)C(=O)[C@@]1(CCS(=O)(=O)c2ccccc2)N=C(c2ccc(OCCCO)cc2)O[C@H]1c1ccccc1N=[N+]=[N-] 0.395
[N-]=[N+]=NCc1ccccc1[C@@H]1OC(c2ccc(OCCCO)cc2)=N[C@]1(Cc1ccccc1)C(=O)NCc1ccccc1 0.251
O=C(NCCO)C1=C[C@H](Oc2ccccc2I)[C@@H](O)[C@H](NCc2ccc(F)cc2)C1 -1.76
COc1ccc([Si](C)(C)[C@@H]2[C@@H](CC(=O)N(CCO)Cc3ccccc3)O[C@]3(C(=O)N(Cc4ccc(N5CCC5=O)cc4)c4ccccc43)[C@H]2C)cc1 1.12
